Lassa entry inh: blocks Lassa virus binding to or entry into cells. Lassa virus pseudotype entry inhibition, cell reporter. Potency, µM (top dose mostly 37.9 µM), most hits filed as inhibitors. 300,000 compounds, 1.2% hits. AID 540256; calls by dose curve; tested in HEK293 cells; further: nearly all actives have a fitted effect of over 50% in size
Pf growth 48h: inhibits P. falciparum growth in the first generation, 48 h; P. falciparum luciferase growth in erythrocytes, 48 h; Potency, µM (titrated, usually from 28.7 µM), most hits filed as inhibitors; 310,000 compounds, 5.9% hits; AID 504832
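Compounds are pin-transferred into medium, infected erythrocytes (2% hematocrit, 0.1% parasitemia final) are added, and plates sit one parasite generation at 37 C in 5% CO2. Detection reagent is then added and luminescence measured.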
MARV entry inh: blocks Marburg virus binding to or entry into cells; Potency, µM (doses to about 37.8 µM), most hits filed as inhibitors; Marburg virus pseudotyped entry inhibition, cell reporter; AID 540276; 300,000 compounds, 1.8% hits; calls by dose curve; tested in HEK293 cells
HCMV inh: human cytomegalovirus inhibition; HFF cells, HCMV-luciferase reporter, 72 h; active compounds read low; activity change, negative = inhibition, % at 57.5 µM; 410,000 compounds, 4.5% hits; in the data active means activity change below about -60%; inconclusive means no clear call, values can overlap the other calls; inactive means above about -39%
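Luciferase read-out from HCMV-luciferase-infected HFFs (MOI 1 PFU/cell) 72 h post infection at 37C; compounds added after 16 h cell attachment; activity normalized between buffer-only basal and Salinomycin (10uM) inhibitor controls.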
HCV inhibitor: HCV inhibition. Huh7.5.1 HCVcc-Cre infection, luciferase reporter, 44 h. Potency, µM (highest dose often 41.8 µM), usual class: inhibitors. 340,000 compounds, 3.4% hits. AID 651820
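Cells seeded at 1,000/well and cultured 4 h, then compounds added followed by HCVcc-Cre virus (~0.5 moi). After 44 h further culture, luciferase substrate was added, plates held 15 min at room temperature, and luminescence read for 15 sec.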
Pf growth 96h: P. falciparum growth inhibition at 96 hour, primary screen for plastid delayed-death inhibitors. P. falciparum luciferase reporter growth, 96 h. AID 504834. 320,000 compounds, 6.9% hits. Potency, µM (series often up to 28.7 µM), actives largely listed as inhibitors
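Luminescence readout: decreased luciferase signal marks inhibited growth of reporter-expressing P. falciparum in infected red cells (2% hematocrit, 0.05% parasitemia final), exposed to compound two generations (96 h, 37 C, 5% CO2).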
Of the large screens only hits and unclear results are named; the others gave an inactive call; ! = not active in a repeat. In the library only some 14% were active in any assay of this set; here they are far more common. Unless noted, the call rests on the fitted dose curve; in most records, active means well fitted inhibition curve with a large enough effect; inconclusive means small, poorly fitted or top-dose-only effect, or another doubt; inactive means no such curve, though single readings can be large or run the other way.

C/C(CC(=O)Nc1cccc(C(F)(F)F)c1)=N\NC(=O)c1cnccn1	none (no result: Lassa entry inh)
COc1ccccc1NC(=O)Cn1c(=O)n(-c2ccc(C)cc2)c(=O)c2ccc(C(=O)NCc3ccco3)cc21	MARV entry inh inconclusive (no result: Pf growth 48h, HCV inhibitor, Pf growth 96h)
Cc1noc(C)c1COC(=O)c1cccnc1SCC(=O)Nc1ccc2c(c1)OCO2	Pf growth 48h inconclusive, HCV inhibitor inconclusive, Pf growth 96h 9.3µM
CC(C)(C)c1ccc(CC(=O)N2CCC2(C)C(=O)NS(=O)(=O)c2ccc(Cl)cc2)cc1 (stereo not drawn)	none (no result: Lassa entry inh, Pf growth 48h, MARV entry inh, HCV inhibitor, Pf growth 96h)
O=C(c1ccc2ccccc2c1)C1CCCN(C(=O)CN2C(=O)CSC2=O)C1 (stereo not drawn)	HCMV inh -67.7, Pf growth 96h 10.4µM
O=C(Nc1ccc2c(c1)OCO2)c1ccc2nc([C@@H]3O[C@H](CO)[C@H](O)[C@H](O)[C@H]3O)[nH]c2c1	none (no result: Lassa entry inh, Pf growth 48h, MARV entry inh, HCV inhibitor, Pf growth 96h)
CCOC(=O)N1CCN(C(=O)CCS(=O)(=O)c2ccc3c(c2)CC(C)N3C(=O)CC)CC1 (stereo not drawn)	Pf growth 96h 15µM (no result: Lassa entry inh, MARV entry inh)
COc1cccc(N2C(N)=NC(N)=NC2(C)C)c1	Lassa entry inh inconclusive, Pf growth 48h 0.13µM, HCMV inh -67
O=c1ccn([C@@H]2O[C@H](CNCc3cccc4c3sc3ccccc34)[C@@H](O)[C@H]2O)c(=O)[nH]1	none (no result: Lassa entry inh, Pf growth 48h, MARV entry inh, HCV inhibitor, Pf growth 96h)
CCN(CC(=O)Nc1ccc2c(c1)OCCO2)C(=O)CCc1ccccc1Cl	Pf growth 48h inconclusive, Pf growth 96h inconclusive (no result: Lassa entry inh, MARV entry inh)
C#CCOCCOCCOCCNc1nc(N2CCN(C(=O)CCCCCCCCCCNC(=O)[C@H](CO)n3cc(CCCSC)nn3)CC2)nc(N2CCN(C(=O)CCCCCCCCCCNC(=O)[C@@H]([C@H](C)O)n3cc(C)nn3)CC2)n1	Pf growth 48h 0.29µM, HCV inhibitor inconclusive, Pf growth 96h 0.093µM (no result: Lassa entry inh, MARV entry inh, HCMV inh)
COc1ccc(CN2CCN(CC(=O)Nc3ccccc3C(=O)NC3CC3)CC2)cc1F	Pf growth 48h 10.4µM, Pf growth 96h inconclusive (no result: Lassa entry inh, MARV entry inh)
Cc1c(C(=O)N2CCC(C)CC2)c(S(=O)(=O)NCc2ccc(Br)cc2)c(C)n1C	none (no result: Pf growth 48h, MARV entry inh, HCV inhibitor, Pf growth 96h)
CC(=O)c1cn(C2OC(CO)C3OC(C)(C)OC32)c(=O)n(C)c1=O (stereo not drawn)	none (no result: Pf growth 48h, Pf growth 96h)
O=C(CSc1nc2ccccc2c(=O)[nH]1)Nc1ccc([N+](=O)[O-])cc1	Lassa entry inh inconclusive, MARV entry inh inconclusive (no result: Pf growth 48h, Pf growth 96h)
Cc1cc(OCc2nc(-c3ccc(NC(=O)c4cccnc4)cc3)no2)ccc1Cl	Pf growth 48h inconclusive, MARV entry inh inconclusive, HCV inhibitor inconclusive, Pf growth 96h inconclusive
COc1ccc(NC(=S)Nc2cccc([N+](=O)[O-])c2)cc1	MARV entry inh inconclusive, HCMV inh -96
COc1cc(Br)cc(/C=N/NC(=O)Cc2ccccc2)c1O	Lassa entry inh 12.6µM, HCV inhibitor 12.6µM (no result: Pf growth 48h, Pf growth 96h)
CCOc1ccc(S(=O)(=O)Nc2ccc(C(=O)NCC3CCCO3)cc2)cc1 (stereo not drawn)	Lassa entry inh inconclusive
CCCC1(c2ccccc2)NC(=O)N(CC(=O)Nc2cc(S(=O)(=O)N3CCOCC3)ccc2Cl)C1=O (stereo not drawn)	Pf growth 96h 13.1µM
CCN1C(=O)/C(=C\c2nc3ccccc3c(=O)n2CC)c2ccccc21	Pf growth 48h inconclusive, MARV entry inh inconclusive, HCMV inh -93.8
O=S(=O)(c1ccccc1)N1N=C(c2ccc(Cl)cc2)CC1c1ccco1 (stereo not drawn)	Lassa entry inh inconclusive, Pf growth 48h 10.4µM, MARV entry inh 10µM, HCV inhibitor inconclusive, Pf growth 96h inconclusive
COc1ccc(-c2csc(NC(=O)Nc3ccccc3)n2)cc1	HCMV inh inconclusive, HCV inhibitor inconclusive (no result: Lassa entry inh, Pf growth 48h, MARV entry inh)
CCn1c(=O)c2sccc2n2c(CCCC(=O)N3CCN(c4cc(C)ccc4C)CC3)nnc12	HCMV inh inconclusive (no result: Pf growth 48h, MARV entry inh, HCV inhibitor, Pf growth 96h)
CCOC(=O)CCN1C(=O)[C@H]2[C@H]3[C@H](O)[C@H](O)C/C(=N/NC(=O)OCc4ccccc4)[C@@H]3CC[C@@H]2C1=O	none (no result: Lassa entry inh, Pf growth 48h, HCMV inh, HCV inhibitor, Pf growth 96h)
O=C1C(Cl)=C(N2CCOCC2)C(=O)N1c1ccc(Br)cc1	Pf growth 48h inconclusive, Pf growth 96h 12µM (no result: Lassa entry inh, MARV entry inh)
C[C@@H](CN1C2=NC[C@H](C)N2C[C@H]1Cc1ccc(O)cc1)NC(=O)CCC1CCCCC1	Pf growth 96h inconclusive (no result: Lassa entry inh, MARV entry inh)
O=C1N(Cc2cccc(Cl)c2)C[C@@H]2C[C@@H](c3cccc4cccnc34)N3CCC[C@@]123	Pf growth 48h inconclusive, MARV entry inh inconclusive, Pf growth 96h inconclusive
COc1cccc(NC(=S)N/N=C2\CC3CCC2(C)C3(C)C)c1 (stereo not drawn)	Pf growth 48h 10.4µM, MARV entry inh inconclusive, HCV inhibitor inconclusive, Pf growth 96h inconclusive
CC[N+](CC)(CC)CCC(O)(c1ccccc1)C1CCCCC1 (stereo not drawn)	Pf growth 48h 6.6µM, Pf growth 96h 10µM (no result: Lassa entry inh, MARV entry inh)

High-throughput results from PubChem.
